Assay results taken from PubChem BioAssay AID652071 (NMMLSC, 2013).
Active and inactive are the calls of the source. How the calls were made is not given here.

Assay: V-ATPase proton transport modulators in yeast, dose response, S. cerevisiae, pHLuorin, powder set 4 (AID 652071)
Conditions: S. cerevisiae pHLuorin cytosolic pH fluorescence; series mostly up to 100 µM

outcome, inactive:
CN(C)Cc1ccc(C(=O)Nc2ccccc2N2CCN(C)CC2)o1
CN1CCN(c2ccccc2NC(=O)c2cccc(C(F)(F)F)c2)CC1
CN1CCN(c2ccccc2NC(=O)c2ccc(C(F)(F)F)o2)CC1
CN1CCN(c2ccccc2NC(=O)c2cnc(N)o2)CC1
CN1CCN(c2ccccc2NC(=O)c2cccc(S(=O)(=O)N(C)C)c2)CC1
NC(=O)c1ccc(C(=O)Nc2ccccc2N2CCCCC2)o1
Cc1ccc(C(=O)Nc2ccccc2N2CCCCC2)o1
CC(=O)N1CCN(c2ccccc2NC(=O)c2cccc(CC#N)c2)CC1
O=C(Nc1ccccc1N1CCCCC1)c1ccc(Br)o1
CN1CCN(c2ccccc2NC(=O)c2ccc(C(C)(C)C)o2)CC1
CN(C)S(=O)(=O)c1cccc(C(=O)Nc2ccccc2N2CCCCC2)c1
Cc1cccc(C(=O)Nc2ccccc2N2CCN(C)CC2)n1
CC(=O)N1CCN(c2ccccc2NC(=O)c2cc(C)ccn2)CC1
Cc1cncc(C(=O)Nc2ccccc2N2CCN(C)CC2)n1
CN1CCN(c2ccccc2NC(=O)c2ccc(S(C)(=O)=O)o2)CC1
CS(=O)(=O)c1cccc(C(=O)N2CCN(c3nc4ccc(F)cc4s3)CC2)c1
O=C(Nc1ccccc1N1CCCCC1)c1occc1-c1ccccc1
CN1CCN(c2ccccc2NC(=O)c2cc(Cl)ccn2)CC1
CN1CCN(c2ccccc2NC(=O)c2cccc(Cl)n2)CC1
CS(=O)(=O)c1cccc(C(=O)Nc2ccccc2N2CCCCC2)c1
CN1CCN(c2ccccc2NC(=O)c2cc(C(F)(F)F)ccn2)CC1
CC(C)(C)c1ccc(C(=O)Nc2ccccc2N2CCCCC2)o1
N#CCc1cccc(C(=O)Nc2ccccc2N2CCOCC2)c1
N#CCc1cccc(C(=O)N2CCN(c3nc4ccc(F)cc4s3)CC2)c1
CC(=O)N1CCN(c2ccccc2NC(=O)c2ccc(CN(C)C)o2)CC1
CC(=O)N1CCN(c2ccccc2NC(=O)c2cc(Cl)ccn2)CC1
CN1CCN(c2ccccc2NC(=O)c2cncc(Cl)n2)CC1
CC(=O)N1CCN(c2ccccc2NC(=O)c2ccc(Cl)o2)CC1
CS(=O)(=O)c1ccc(C(=O)Nc2ccccc2N2CCCCC2)o1
O=C(Nc1ccccc1N1CCCCC1)c1cccc(C(F)(F)F)c1
CC(=O)N1CCN(c2ccccc2NC(=O)c2cccc(C#N)c2)CC1
O=C(Nc1ccccc1N1CCCCC1)c1cccc(Cl)n1
CN1CCN(c2ccccc2NC(=O)c2cccc(S(C)(=O)=O)c2)CC1
Cc1ccnc(C(=O)Nc2ccccc2N2CCCCC2)c1
O=C(Nc1ccccc1N1CCCCC1)c1cc(C(F)(F)F)ccn1
